Our source for the z-score and composite z-score values is PubChem BioAssay.

Calls of active or inactive are those of the source. Unless noted, no rule for the calls is given here.

The nature of experiment [1]: resazurin metabolic signal in HepG2 cells – cell-based, resazurin fluorescence, 24 h, PK04 Diversity Set, profiling panel (AID 1172). Also: test concentration not given here. Particulars: HepG2 viability, higher = more signal. On the technique in general: The colour change of resazurin is a common sign of viable cells or microbes.
Experiment [2] is described as follows: budding yeast growth changes without added modifier – OD600, strain BY4716, 24 h, basal condition, primary screen (AID 1173). Particulars: S. cerevisiae BY4716 growth, OD600, 24 h; higher = more signal, called active from +8 up or from −8 down.
Experiment [3] can be described thus: viability profiling in MM1S myeloma cells – cell-based, resazurin fluorescence, basal, 24 h, PK04 Diversity Set, profiling panel (AID 1174).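 Also: MM1S multiple myeloma cell line; test concentration not given here.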 The settings on record: higher = more signal, called active from +8 up or from −8 down.
Experiment [4] addresses Dihydroorotate dehydrogenase (quinone), mitochondrial (Plasmodium falciparum (isolate 3D7)) (UniProt Q08210). Description: inhibition of P. falciparum DHODH – biochemical, C-terminal His tag, absorbance 600 nm, primary screen (AID 1175).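 Also: recombinant parasite enzyme with a five histidine tag at its C terminus; test concentration not given here.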 The settings on record: PfDHODH enzyme, DCIP absorbance 600 nm; higher = more signal, called active from +8 up or from −8 down.
A short description of experiment [5]: inhibition of PAO1 biofilm formation – strain PAO1, LB-PBS medium, absorbance 600 nm, primary screen (AID 1176). Also: test concentration not given here. The settings on record: P. aeruginosa PAO1 growth/biofilm, A600, 12 h; higher = more signal.
Experiment [6] can be described thus: growth modulation of vineyard yeast isolate – strain RM11-1a, OD600, basal, 24 h, primary screen (AID 1177).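 Also: cultures grown under basal conditions with no added stressor; test concentration not given here.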 Particulars: S. cerevisiae RM11-1a growth, OD600, 24 h; higher = more signal, called active from +8 up or from −8 down.
Experiment [7] is described as follows: growth of efflux-deficient E. coli DRC39 – strain DRC39, OD650, 24 h, E. coli filamentation inducers, primary screen (AID 1178).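 Also: growth measured as culture turbidity by optical density at 650 nm; test concentration not given here.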 Particulars: E. coli DRC39 acrAB, higher = more signal, called active from +8 up or from −8 down.
Experiment [8] can be described thus: growth of efflux-deficient E. coli DRC39 – strain DRC39, OD650, 48 h, E. coli filamentation inducers, primary screen (AID 1179).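 Also: screen aims at cell division blockers that make cells filament.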 The settings on record: E. coli DRC39 delta-acrAB growth, higher = more signal, called active from +8 up or from −8 down.
The nature of experiment [9]: viability profiling in RPMI8226 myeloma cells – cell-based, resazurin fluorescence, basal, 24 h, PK04 Diversity Set, profiling panel (AID 1180).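 Also: RPMI8826 multiple myeloma cell line at 5000 cells per well; test concentration not given here.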 Particulars: higher = more signal.
The target of experiment [10] is E3 ubiquitin-protein ligase XIAP (Homo sapiens) (UniProt P98170). Description: small molecules binding XIAP protein – biophysical, small-molecule microarray, fluorescence 635 nm, primary screen (AID 1181).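 Also: score merges 667 nm emission and signal to noise over triplicate slides.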 Particulars: higher = more signal.
Chain of E3 ubiquitin-protein ligase XIAP (Homo sapiens) (P98170 whole entry, looked up): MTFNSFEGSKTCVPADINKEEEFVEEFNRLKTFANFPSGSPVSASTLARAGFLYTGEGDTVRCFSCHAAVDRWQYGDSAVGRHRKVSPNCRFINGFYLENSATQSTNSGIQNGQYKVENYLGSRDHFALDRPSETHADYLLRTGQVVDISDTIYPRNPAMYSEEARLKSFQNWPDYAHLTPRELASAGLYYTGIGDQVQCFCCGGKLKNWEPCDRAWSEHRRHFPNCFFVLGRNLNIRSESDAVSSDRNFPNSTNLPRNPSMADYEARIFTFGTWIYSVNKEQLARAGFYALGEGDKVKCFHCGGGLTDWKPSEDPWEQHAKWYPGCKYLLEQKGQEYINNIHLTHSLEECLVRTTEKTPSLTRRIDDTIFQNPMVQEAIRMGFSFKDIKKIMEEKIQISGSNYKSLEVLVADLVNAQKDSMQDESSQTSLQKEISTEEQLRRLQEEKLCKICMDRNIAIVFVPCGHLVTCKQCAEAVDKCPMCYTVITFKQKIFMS

Chain of Dihydroorotate dehydrogenase (quinone), mitochondrial (Plasmodium falciparum (isolate 3D7)) (Q08210 whole entry, looked up): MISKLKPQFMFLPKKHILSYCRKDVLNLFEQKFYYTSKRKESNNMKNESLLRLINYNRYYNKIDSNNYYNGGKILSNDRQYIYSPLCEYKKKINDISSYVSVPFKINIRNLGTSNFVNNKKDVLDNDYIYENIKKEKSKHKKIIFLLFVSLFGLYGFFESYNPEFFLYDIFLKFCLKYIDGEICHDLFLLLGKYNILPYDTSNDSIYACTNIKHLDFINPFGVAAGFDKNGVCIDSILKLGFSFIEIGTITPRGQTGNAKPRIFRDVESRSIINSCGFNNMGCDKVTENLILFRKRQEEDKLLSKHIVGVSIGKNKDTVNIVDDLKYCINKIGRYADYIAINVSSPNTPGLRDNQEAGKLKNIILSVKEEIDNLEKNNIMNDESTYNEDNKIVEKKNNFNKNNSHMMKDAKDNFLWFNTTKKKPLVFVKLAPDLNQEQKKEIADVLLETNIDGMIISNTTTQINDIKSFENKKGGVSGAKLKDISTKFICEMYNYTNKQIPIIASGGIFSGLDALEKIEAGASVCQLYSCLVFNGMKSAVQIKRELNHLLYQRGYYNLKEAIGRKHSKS

Regarding `CC1CC/C=C\[C@H]2OC34C=CCN(C(C)(C)C)C(=O)[C@H]3N(CCCCCCO)C(=O)[C@@H]4C2C(=O)O1` (stereo not given in full), the z-score in experiment [1] is -0.0231; in experiment [2], -0.51 (inactive); in experiment [3] it was -1.72 (inactive); in [5] it was -0.401 (inactive); in [6], 0.0296 (inactive); in [7], 0.504 (inactive). In addition, the z-score in experiment [8] is 0.749 (inactive); in [9] it was -1.14. Besides, the results for the composite z-score in experiment [4] and in [10] were -1.07 (inactive) and 0.191, respectively.
Consider `COC(=O)[C@@]1(Cc2ccc(F)cc2)[C@H]2c3cc(C(=O)N4CCCC4)n(Cc4cc(C)n(C)n4)c3C[C@H]2CN1C(=O)c1ccccc1`, for which the z-score in experiment [1] is -0.945; in experiment [2] it was 0.603 (inactive); in [3], -0.642 (inactive); in [5], 0.964 (inactive); in experiment [6], 0.279 (inactive); in experiment [7] it was -0.375 (inactive). The z-score in experiment [8] is -0.459 (inactive); in experiment [9], -1.51. For the same compound, the composite z-score is -0.468 (inactive) in [4] and 0.17 in experiment [10].
As to `COc1ccc([Si](C)(C)[C@H]2[C@H](CC(=O)N3CCC[C@H]3CO)O[C@@]3(C(=O)N(Cc4cccc(N5C(=O)c6cccc7cccc5c67)c4)c4ccccc43)[C@@H]2C)cc1`, the z-score in experiment [1] is -1.13; in [2], 0.547 (inactive); in experiment [3] it was -0.712 (inactive); in experiment [5], 0.495 (inactive); in experiment [6], 1 (inactive); in experiment [7] it was -0.672 (inactive). For the same compound, the results for the z-score in experiment [8] and in experiment [9] were -0.881 (inactive) and -1.28, respectively. The composite z-score is -1.74 (inactive) in experiment [4] and 0.013 in experiment [10].
With `CC(C)(C)OC(=O)CC[C@@]1(C(=O)NCC(O)CO)N=C(c2ccc(OCCCO)cc2)O[C@@H]1c1ccccc1N=[N+]=[N-]` (stereo not given in full), the z-score in experiment [1] was 0.486; in experiment [2] it was -0.69 (inactive); in [3], -1.26 (inactive); in [5], -0.127 (inactive); in experiment [6] it was 0.151 (inactive); in experiment [7], 0.4 (inactive). For the same compound, the z-score is 1.65 (inactive) in [8] and 0.576 in experiment [9]. For the same compound, the composite z-score in [4] is 0.536 (inactive); in [10] it was 0.201.
With `O=C(NCc1ccc(F)cc1)[C@H]1C[C@H]2C(=O)N[C@@H](Cc3ccccc3)C(=O)N2[C@H]1c1ccc(O)cc1`, the z-score is -0.354 in [1]; 1.41 (inactive) in experiment [2]; 0.396 (inactive) in experiment [3]; -0.0185 (inactive) in experiment [5]; 1.23 (inactive) in experiment [6]; 0.222 (inactive) in [7]. Further, the z-score is -0.324 (inactive) in experiment [8] and 0.512 in experiment [9]. In addition, the composite z-score was -0.0513 (inactive) in [4] and -0.224 in experiment [10].
As for `CN(C)C(=O)[C@@]1(Cc2ccccc2)N=C(c2ccc(OCCCO)cc2)O[C@H]1c1ccccc1N=[N+]=[N-]`, the z-score in experiment [1] was -0.697; in [2], -1.27 (inactive); in experiment [3], -3.56 (inactive); in experiment [5] it was 0.0533 (inactive); in [6], -0.0844 (inactive); in [7] it was 0.754 (inactive). Further, the z-score in experiment [8] was 0.579 (inactive); in experiment [9] it was -5.06. Moreover, the composite z-score was 0.2 (inactive) in [4] and 0.15 in experiment [10].
As for `Cc1ccc(S[C@]2(C(=O)NCCN3CCOCC3)CC(=O)N(Cc3ccccc3Cl)[C@@H]2c2ccc(CO)cc2)cc1`, the z-score in [1] is 0.286; in experiment [2], -0.709 (inactive); in [3], 1.04 (inactive); in experiment [5], 0.621 (inactive); in [6], 0.381 (inactive); in experiment [7] it was 0.381 (inactive). Further, the z-score in [8] is 0.237 (inactive); in experiment [9] it was 0.958. For the same compound, the composite z-score in [4] was -0.245 (inactive); in [10], 0.0428.
On to `COCCOC(=O)N1C(=O)[C@@]2(c3cc(C#Cc4ccc(OC)cc4)ccc31)[C@H](C(=O)N1CCCCCCC1)[C@H]1C(=O)O[C@H](c3ccccc3)[C@H](c3ccccc3)N1[C@@H]2c1ccc(OCCO)cc1`, for which the z-score in [1] is 0.73; in [2], 0.777 (inactive); in [3] it was 1.15 (inactive); in experiment [5] it was 3.3 (inactive); in experiment [6], 0.262 (inactive); in experiment [7], 1.11 (inactive). In addition, the z-score is 2.25 (inactive) in [8] and 0.425 in experiment [9]. Besides, the composite z-score in [4] is -1.37 (inactive); in experiment [10], 0.47.
Turning to `C#CCNC(=O)[C@H](Cc1ccccc1)NC(=O)CCC(=O)O`, the z-score was -0.487 in experiment [1]; -0.734 (inactive) in [2]; -0.135 (inactive) in experiment [3]; 0.927 (inactive) in experiment [5]; -0.051 (inactive) in experiment [6]; -0.306 (inactive) in experiment [7]. Besides, the z-score is -0.125 (inactive) in experiment [8] and -1.28 in [9]. Besides, the figures for the composite z-score in experiment [4] and in [10] were 0.139 (inactive) and -0.239, respectively.
As for `CN1C(=O)C2C=CC(C(O)c3ccccc3)N(Nc3ccccc3)C2C1=O` (stereo not given), the z-score in [1] is -1.05; in [2], -0.506 (inactive); in experiment [3] it was -1.83 (inactive); in experiment [5], 1.67 (inactive); in [6], 0.166 (inactive); in experiment [7] it was -1.17 (inactive). The z-score in [8] was -1.29 (inactive); in [9] it was -1.52. Besides, the figures for the composite z-score in [4] and in experiment [10] were 0.0323 (inactive) and 0.0651, respectively.
For the compound `O=C1OCCC/C=C\[C@H]2OC34C=CCN(CCN5CCOCC5)C(=O)[C@H]3N(CCCO)C(=O)[C@@H]4C12` (stereo not given in full), the z-score in [1] was -0.0764; in experiment [2] it was -0.314 (inactive); in experiment [3], -0.146 (inactive); in [5] it was -0.525 (inactive); in [6], -1.22 (inactive); in experiment [7], -0.0395 (inactive). Further, the values for the z-score in [8] and in experiment [9] were -0.125 (inactive) and 0.125, respectively. The composite z-score in [4] was -0.053 (inactive); in experiment [10], 0.138.
In the case of `COc1ccc(C(O)C2C=CC3C(=O)NC(=O)C3N2Nc2ccccn2)c2ccccc12` (stereo not given), the z-score was -1.07 in experiment [1]; -0.33 (inactive) in experiment [2]; -0.782 (inactive) in [3]; 1.26 (inactive) in experiment [5]; 0.75 (inactive) in [6]; -0.272 (inactive) in experiment [7]. Further, the z-score in [8] was -0.571 (inactive); in experiment [9], -1.24. Moreover, the composite z-score was 0.977 (inactive) in experiment [4] and 0.246 in experiment [10].
